# In PubChem BioAssay AID802 (Columbia University Molecular Screening Center, 2007):
# The campaign covered roughly 95,000 compounds. About 460 (0.48%) were called active. The entries come from a sample that favours actives as a whole. A number with no mark means an inactive call.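 The calls were made as follows: active = inhibition above the batch mean plus 3 SD, with images confirmed as a hit by eye (cut at about 37% in these data); inconclusive = inhibition above that limit but hit not confirmed in images; inactive = inhibition not above that limit.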
# Experiment: blockers of endothelial VCAM-1 upregulation by TNFa – imaging, HUVEC, TNFa stimulus, immunofluorescence, primary screen (AID 802);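 also: 0% = TNF-stimulated DMSO wells and 100% = unstimulated control wells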
# Conditions: HUVEC TNFa-induced VCAM-1 immunofluorescence, high-content imaging; at 2 µM; active compounds read high
row,SMILES,inhibition
1,Cc1ccc(Nc2nc(C)cc(C)c2C(N)=O)cc1,7.1%
2,CC1(C)CC(CC(=O)O)C(=O)O1 (stereo not drawn),20.1%
3,O=C(CN1C(=O)C2C3C=CC(C3)C2C1=O)Nc1nc(-c2ccccn2)cs1 (stereo not drawn),11%
4,O=C(Cn1cnc2ccccc2c1=O)NCC1COc2ccccc2O1 (stereo not drawn),0.5%
5,O=C(CS(=O)(=O)c1cn(Cc2cccc(F)c2)c2ccccc12)N1CCCCC1,50.1% (active)
6,O=c1[nH]c(CSc2ncc(-c3ccc(F)cc3)n2Cc2ccco2)nc2ccccc12,-0.9%
7,O=C(Nc1ccccc1)c1ccccc1NC(=O)C(F)(F)F,-10.4%
8,CN(NC(=O)c1ccccc1)c1nc2ccccc2nc1C(F)(F)F,11.7%
9,Cc1cccc(S(=O)(=O)CC(=O)Nc2nc(-c3ccccc3)cs2)c1,-5.3%
10,Cc1cc(Oc2ccccc2)nc(N2CCOCC2)n1,0.8%
11,CCOc1ccccc1NC(=O)c1cccnc1,-0.4%
12,CCOc1ccc(-n2c(N)c(C(=O)NCC3CCCO3)sc2=S)cc1 (stereo not drawn),-3.3%
13,COCCNS(=O)(=O)c1cc(Br)ccc1OC,-35.9%
14,COc1ccc2oc(C)c(NC(C)=O)c2c1,0.3%
15,CC(O)CN(Cc1ccc(Cl)cc1)CC(C)O (stereo not drawn),-2.6%
16,O=C(c1ccccn1)c1ncc(C(F)(F)F)cc1Cl,2.2%
17,c1ccc(CSc2nnc(-c3ccco3)n2Cc2ccccc2)cc1,-1.6%
18,COC(=O)C1C(=O)c2c([nH]c(C(=O)OCCSC)c2C)CC1C (stereo not drawn),1.9%
19,CCOC(=O)c1c(NC(=S)Nc2ccccc2)sc2c1CCN(C)C2,12.8%
20,O=C(/C=C/Nc1ccccc1)c1cnc(-c2ccccc2)s1,-1.5%
21,O=C(Nc1ccc(Cl)cc1)c1ccsn1,-10%
22,CC(C)(C)c1cc2cccnc2n1Cc1ccccc1,9.9%
23,Cc1ccc(C(=O)c2c(NC(=O)c3ccncc3)sc3c2CCCC3)cc1,3%
24,COc1ccc(C(C(=O)NCc2ccccc2)N(Cc2cccs2)C(=O)c2cnccn2)cc1 (stereo not drawn),2.9%
25,CCOC(=O)N1CCN(C(=O)COc2ccc(Cl)cc2C)CC1,92.1% (active)

row,SMILES,inhibition
1,Cc1cc(C)n(-c2cc(Oc3ccccc3)ncn2)n1,13.4%
2,CC(=O)c1cccc(S(=O)(=O)N2CCC(n3nnc4cc(F)ccc43)CC2)c1,54.7% (active)
3,Cc1ccc(-n2ncc3c(Nc4cccc(C(=O)O)c4)ncnc32)cc1,-17%
4,O=C(NCCCN1CCOCC1)c1cnn2c(-c3ccccc3)cc(-c3ccccc3)nc12,12%
5,CCn1c2ccccc2c2cc(NC(=O)C/C(C)=N/NC(=O)c3ccccc3N)ccc21,1.3%
6,COc1cc2cc(CN(CCN3CCCC3)C(=O)Nc3ccccc3Cl)c(=O)[nH]c2cc1OC,28.3%
7,O=C(c1ccccc1)C(Cn1cncn1)C(Sc1ccccc1)c1ccccc1 (stereo not drawn),0.1%
8,CC(C)c1ccc(/C=C/C(=O)NNC(=O)c2cccnc2)cc1,-5.5%
9,CC(=O)c1cn(CCCCCCCCCCn2cc(C(C)=O)c(=O)[nH]c2=O)c(=O)[nH]c1=O,5.5%
10,O=S(=O)(NCc1cccnc1)c1ccc(Cl)nc1,0.2%
11,c1ccc(-n2nnnc2NC2CCCCCC2)cc1,-15.1%
12,Cc1ccc(NC(=S)NC2CCCC2)cc1,-15%
13,CCOC(=O)N1CCN(C(c2cccnc2)c2ccc3cccnc3c2O)CC1 (stereo not drawn),9.9%
14,O=C(Cc1ccc(-n2c(=O)[nH]c3ccccc3c2=O)cc1)N1CCN(c2cccc(Cl)c2)CC1,1.3%
15,CCOc1cccc(C(=O)Nc2nnc(-c3cccs3)s2)c1,-0.3%
16,NS(=O)(=O)c1cccnc1Nc1cccc(Cl)c1,-4.5%
17,O=S(=O)(/N=C(/Nc1ccccn1)c1ccccc1)c1ccc(Cl)cc1,0.3%
18,O=C(CSc1ncnc2c1cnn2CCc1ccccc1)Nc1ccc(F)cc1,1.7%
19,COCCNC(=O)c1onc(CSc2cccc(C)c2)c1C(=O)O,13.5%
20,O=C(/C=C/c1ccco1)Nc1cccc(-c2nc3ccccc3[nH]2)c1,9.8%
21,COc1ccc(C(=O)NN(C)c2nc(-c3ccccc3)cc(C)c2S(C)(=O)=O)cc1,16.7%
22,O=C(O)CSc1nccn1-c1cccc(Cl)c1,-15%
23,CCCNC(=S)NC1CC2CCCC(C1)N2CC(C)C (stereo not drawn),5.3%
24,Cc1cccc(-n2cnc(C(=O)Nc3cccnc3)c2)n1,-5.1%
25,COc1cc(C(=O)N2CCN(C/C=C/c3ccccc3)CC2)cc(OC)c1C,-10.4%

row,SMILES,inhibition
1,Cc1cccc(NC(=O)C(C)N2C(=O)C3C4CC(C(Br)C4Br)C3C2=O)c1 (stereo not drawn),8.5%
2,CCOC(=O)c1c(N=CN(C)C)c(C#N)c2n1CCCC2,8.7%
3,COc1ccc(NC(=O)/C(Cl)=C(/Cl)S(=O)Cc2ccc(C)cc2)cn1 (stereo not drawn),90.4% (active)
4,COc1cccc(-c2nnc(SCCOc3ccc4c(C)cc(=O)oc4c3)o2)c1,0.7%
5,Cc1ccccc1NC(=S)Nc1cccc([N+](=O)[O-])c1,-16.9%
6,CC(C)CNC(=S)NNC(=O)c1nn(C)cc1Cl,5.2%
7,Cc1ccc(C)c(N2C(=O)CS/C2=N\NC(=O)c2ccccc2Cl)c1,10.4%
8,O=C(Nc1ccccc1)c1ccc2c(c1)OCO2,-10.7%
9,CSc1nc(N(C)NC(=O)c2cccc(C)c2)c2ccccc2n1,83.3% (active)
10,Cc1cc(C)c2cc(CN(Cc3nnnn3Cc3ccc(F)cc3)C3CCCC3)c(=O)[nH]c2c1,1.5%
11,COc1ccc(C(F)(F)F)cc1N/C=C\c1nnnn1-c1ccc(C)cc1,16.2%
12,O=S(=O)(Cc1cc(Sc2ccccc2)nc(-c2ccccc2)n1)c1ccccc1,-28.4%
13,Cc1cc(-c2ccccc2)nc(N2CCC(C(=O)NC34CC5CC(CC(C5)C3)C4)CC2)n1,-5.8%
14,CCCSC(=S)NC1CCS(=O)(=O)C1 (stereo not drawn),4.3%
15,O=C(NC(Nc1nc2ccc([N+](=O)[O-])cc2s1)(C(F)(F)F)C(F)(F)F)c1ccccc1,88.1% (active)
16,CCc1ccc(Nc2ncc3c(n2)CC(c2ccco2)CC3=O)cc1 (stereo not drawn),-20.6%
17,CCOc1ccc(NC(=O)Nc2cc(C)ccc2OC)cc1,11.7%
18,CC1CCN(S(=O)(=O)c2ccc(S(=O)(=O)NCc3ccco3)cc2)CC1,-20.1%
19,O=C(Nc1ncc2c(n1)-c1ccccc1OC2)c1ccc(Cl)cc1,6.1%
20,CCn1c(SCC(=O)Nc2ccc(S(=O)(=O)Nc3onc(C)c3C)cc2)nnc1-c1ccccc1,6.4%
21,C=CCNC(=S)NNc1ncnc2sc3c(c12)CC(C)(C)OC3,27.9%
22,CCCOC(=O)c1[nH]c2c(c1C)C(=O)CC(c1cccs1)C2 (stereo not drawn),65% (active)
23,C=CCn1c(N)c(C(=O)OCC(C)C)c2nc3ccccc3nc21,94.4% (active)
24,Cc1cc(/C=N/NC(=O)CC2(C)OCCO2)c(C)n1-c1ccc(Cl)c(Cl)c1,-7.1%
25,CC(CCc1ccccc1)NC(=O)c1ccc(Br)o1 (stereo not drawn),95.4% (active)

row,SMILES,inhibition
1,COc1cc(/C=C2\SC(=S)N(Nc3ncc(C(F)(F)F)cc3Cl)C2=O)cc(OC)c1OC,14.4%
2,Cn1c(NN)nc2sc3c(c2c1=O)CCC3,27.5%
3,Cc1ccoc1C(=O)Nc1cccc(Oc2ccccc2)c1,-7.5%
4,COc1cc(/C=N/NC(=O)Nc2ccccc2)ccc1OCCOc1ccccc1C,51.1% (active)
5,COC(=O)C1=C(Nc2ccc(OC)cc2)C=C(C)C(C(=O)OC)C1c1ccc(C)cc1 (stereo not drawn),-3.9%
6,O=C(Nc1ncc2c(n1)CC(c1ccco1)CC2=O)c1ccc(Cl)cc1 (stereo not drawn),91.4% (active)
7,COCCn1c(SCc2nnc(-c3ccc(OC)c(OC)c3)o2)nc2sc3c(c2c1=O)CCC3,-4.9%
8,COc1ccc(Nc2ncc(C(=O)N3CCN(c4ccccc4OC)CC3)c3ccccc23)cc1,26.1%
9,COc1ccc(N2CCN(Cc3cc(=O)oc4ccc5ccccc5c34)CC2)cc1,9.8%
10,CCOC(=O)C(=O)Nc1nc(-c2ccccc2)c(CC)s1,4.9%
11,Cc1n[nH]c(=S)n1/N=C/c1ccc(Br)o1,4.4%
12,Cc1cc(C)cc(OCC(=O)Nc2nc3ccc([N+](=O)[O-])cc3s2)c1,21.3%
13,CCN(CC)CCN1C(=O)C(=O)/C(=C(/O)c2cnn(-c3ccccc3)c2C)C1c1cccs1 (stereo not drawn),-0.9%
14,Cc1ccc2nc(SCc3nnc(-c4ccccc4[N+](=O)[O-])o3)c(C#N)cc2c1,6%
15,O=C(O)c1ccccc1-c1ccccc1C(=O)Nc1cccc2ccccc12,7.4%
16,CCc1ccc(/C=N/NC(=O)c2ccc(OC3CCCC3)cc2)s1,-3.5%
17,CCOc1ccc(C(=O)NC2CCN(C(=O)Nc3ccccc3OC)CC2)cc1,-14.1%
18,O=C(Nc1cc(-c2nn(CC(=O)N3CCCCC3)c(=O)c3ccccc23)ccc1N1CCOCC1)c1ccc(Cl)cc1,12.6%
19,COc1ccc(CCNC(=O)CSc2nnc(-c3cccc(F)c3)o2)cc1OC,11.2%
20,C=CCn1c(SCC(=O)c2ccc(Br)cc2)nnc1C(C)NC(=O)Cc1ccc(OC)cc1 (stereo not drawn),12.4%
21,CC(=O)c1ccc(Oc2cc(C)nc(-n3nc(C)cc3C)n2)cc1,75.8% (active)
22,O=C(NC1(C(F)(F)F)NC(=O)N(Cc2cccnc2)C1=O)c1ccccc1Cl (stereo not drawn),8.4%
23,CCc1nnc(NC(=O)CSc2nc3ccccc3c(=O)n2CCCOC)s1,1.6%
